Screening data: PubChem BioAssay, Broad Institute
CFTR F508del cor – correctors of CFTR F508del function in bronchial epithelial cells; actives 0.36% (n = 350,000); CFBE cells, YFP halide quenching; stimulated with forskolin plus potentiator P3; % fluorescence drop versus neutral controls; activity (quench increase), % at 7.58 µM;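 active = mean added fluorescence quench of at least 8% versus neutral control, with both replicates also reaching 8%; inconclusive = only one of the mean or replicate conditions met; inactive = mean below 8% and not both replicates reaching 8%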;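 note: cells transiently co-express mutant CFTR-F508del with the halide-sensitive YFP; corrector assay measuring rescue of mutant channel to the surface after 24 h compound exposure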
LGR2 inh – inhibitors of bursicon-induced Drosophila LGR2 receptor cAMP signaling | HEK293 LGR2, CRE-luciferase, bursicon-stimulated, 4 h | inhibition, % at 9.99 µM | actives 0.35% (n = 380,000) | AID 720647;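 active = drop in luminescence signal, shown as inhibition above about 50% in the replicate tests, limit read from the data, passing the limit was not always enough; inconclusive = probably only some replicates passing the limit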;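 note: agonist challenge used bursicon conditioned medium at about half maximal strength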
PAX8 inh HTS – PAX8 transcriptional activity inhibition. RMG-I TPO-luciferase reporter, SteadyGlo, 24 h. inhibition, % at 12.6 µM. actives 1.2% (n = 360,000);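 active = mean replicate inhibition at least 60% with every replicate also reaching 60%; inconclusive = only one of the two criteria is met; inactive = mean below 60% and not all replicates reaching 60%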;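 note: luciferase light reporting Pax8 driven TPO promoter activity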
EWS-Fli inh – inhibitors of EWS/Fli oncoprotein transcriptional activity; AID 651661; actives 0.67% (n = 350,000); inhibition, % at 12.6 µM; A673 NR0B1-luciferase reporter, viability-normalised;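 active = mean inhibition of at least 50% after viability correction, with every replicate also passing that limit; inconclusive = mean reaches 50% but only one of two replicates passes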;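 note: firefly luciferase signal divided by Alamar Blue viability fluorescence both relative to DMSO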
A number is an active result; – = inactive; ? = inconclusive; · = not tested or not shown; ! = not confirmed by another sample. Rows were chosen to be rich in hits. Some 1.8% of all compounds tested hit in one or more screens of this group.

SMILES	CFTR F508del cor	LGR2 inh	PAX8 inh HTS	EWS-Fli inh
C[C@@H]1CN([C@@H](C)CO)C(=O)c2c(c3ccccc3n2C)-c2ccccc2CO[C@@H]1CN(C)S(=O)(=O)c1ccsc1	–	–	–	–
COc1cccc2sc3cc(C#CC4(O)CCCCC4)ccc3c(=O)c12	–	98.1	–	–
Cc1cc2nc3c(=O)[nH]c(=O)[nH]c3nc2c([N+](=O)[O-])c1N	–	–	–	–
COc1ccc(C(=O)N/C(N)=N/c2nc3ccccc3o2)cc1	·	·	–	·
Cc1cccc(-c2ccc([C@@H]3[C@@H](CO)N4CCCCN(C(=O)c5cccnc5)C[C@H]34)cc2)c1	–	–	–	–
Cc1oc(=O)c(NC(=O)c2ccccc2)cc1C(N)=O	–	–	–	–
COc1ccccc1Cc1c(C(C)(C)C)nc2c3ccccc3ccn12	–	–	65.4	–
COc1ccc(S(=O)(=O)N[C@@H]2CC[C@H](CC(=O)N3CCC(Cc4ccccc4)CC3)O[C@@H]2CO)cc1	–	–	·	·
O=C(CCC(=O)N1CCOc2ccc(Cl)cc21)N1CCN(c2ccccn2)CC1	8.3	–	–	–
O=C(CSc1nnc(-c2ccc(F)cc2)c2ccccc12)Nc1cccc(Cl)c1	–	–	–	–
Cc1ccc(S(=O)(=O)Nc2cccc3cccnc23)c([N+](=O)[O-])c1	–	–	71.0	–
O=C1C(F)=CC(COC(c2ccccc2)(c2ccccc2)c2ccccc2)OC1n1cc(F)c(=O)[nH]c1=O (configuration not stated)	–	27	–	69
Cn1cc(/C=C/c2cc[n+](C)cc2)c2cc(Cl)ccc21	–	–	–	–
COc1ccc(OC)c2sc(N(CCCN(C)C)C(=O)CCS(=O)(=O)c3ccccc3)nc12	–	–	108	–
Cc1nc2scc(C)n2c(=O)c1S(=O)(=O)Nc1ccc(N2CCN(S(C)(=O)=O)CC2)cc1	–	–	–	·
C=CCn1c(SCc2cc(C(C)=O)ccc2OCC)nc2ccccc2c1=O	–	·	–	54
O=c1cc(-c2cccs2)oc2ccc(Cl)cc12	·	·	–	·
COC(C(=O)Nc1ccnn1C1CCN(Cc2ccc(C)s2)CC1)c1ccccc1 (configuration not stated)	–	–	–	–
Cc1ccc(-c2ccc3c(c2)O[C@H](CN(C)S(C)(=O)=O)[C@H](C)CN([C@H](C)CO)S3(=O)=O)cc1	–	–	·	–
O=C(CCC1CCCCC1)NCc1cccnc1	–	–	–	–
CC(=NNC(=S)Nc1cccc(C)c1)c1ccccn1	–	–	78	–
COc1ccc(-c2[nH]ncc2CN2CCN(C3CCCCC3)C(=O)C2)cc1F	–	–	–	–
CC(C)N(C(=O)COC(=O)c1ccccc1C(=O)c1ccc(Cl)c([N+](=O)[O-])c1)C(C)C	–	94	–	?
CC1(C)CSC(=NCc2ccccc2)N1C(=O)c1cccc([N+](=O)[O-])c1	–	–	69.0	–
NNC(=O)c1[nH]c2ccc(Cl)cc2c1-c1ccccc1	17	–	66	–
SMILES	CFTR F508del cor	LGR2 inh	PAX8 inh HTS	EWS-Fli inh
CCOC(=O)N1C/C(=C\c2ccccc2)C(=O)/C(=C/c2ccccc2)C1	–	–	–	–
Cc1ccc2c(c1)c1ccc3c(c1n2C)C(=O)C=CC3=O	–	–	–	–
Cc1ccc(S(=O)(=O)N(C)C[C@@H]2OCCCC[C@@H](C)Oc3ccc(NS(=O)(=O)c4ccc(Cl)cc4)cc3C(=O)N([C@H](C)CO)C[C@@H]2C)cc1	–	–	–	–
CNC[C@@H]1Oc2c(NC(=O)c3cnccn3)cccc2C(=O)N([C@@H](C)CO)C[C@H]1C	–	–	–	–
C[C@@H]1CCCCO[C@H](CN(C)S(=O)(=O)c2ccc(F)cc2)[C@@H](C)CN([C@H](C)CO)C(=O)c2cc(NC(=O)Nc3ccc(C(F)(F)F)cc3)ccc2O1	–	–	74!	–
COc1cc(C(=O)O/N=C(\N)c2ccccn2)cc(OC)c1OC	–	–	–	–
COc1ccc(C(=O)OCC(=O)NCc2cccs2)c(OC)c1OC	–	–	–	–
CC(C)Cc1nnc(NC(=O)CCC(=O)Nc2ccc(Cl)cc2)s1	–	–	–	·
CN(C)S(=O)(=O)c1ccc2c(c1)c(=O)c(C(=O)N1CCN(c3ccccn3)CC1)cn2C	–	–	–	–
CN(C)c1ccc(N=Nc2ccc3ncccc3c2)cc1	–	62	–	–
C[C@@H]1CN([C@@H](C)CO)C(=O)Cc2cc(NS(=O)(=O)c3ccccc3)ccc2O[C@H]1CN(C)Cc1ccc(Cl)c(Cl)c1	–	–	114	–
CC(=O)Nc1cccc(-c2ccnc3c2CC(C)(C(=O)NCc2ccc(F)c(F)c2)O3)c1 (configuration not stated)	–	–	–	58
COc1ccc(-c2cnc3c(NC=O)cc(-c4ccc(S(C)(=O)=O)cc4)cn23)cc1OC	–	–	–	–
Cc1csc(N/N=C/c2ccccn2)n1	–	69	–	–
C=CCNC(=O)c1ccc(CSc2nc3ccccc3s2)cc1	–	–	–	–
CO[C@H](CN(C)S(=O)(=O)c1ccccc1)[C@H](C)CN(C(=O)Nc1ccccc1F)[C@@H](C)CO	–	–	·	–
C[C@@H]1CN([C@@H](C)CO)C(=O)c2cc(NS(=O)(=O)c3ccc(F)cc3)ccc2O[C@@H]1CN(C)Cc1ccc(C(F)(F)F)cc1	–	–	106.9	75.3
COc1ccc(/C=N/NC(=O)COc2ccccc2-c2ccccc2)cc1	·	–	74	·
O=C(CCn1cnc2ccccc21)N/N=C/C=C/c1ccccc1	–	·	–	–
C[C@H]1CCCCO[C@H](CN(C)Cc2ccc(C(F)(F)F)cc2)[C@@H](C)CN([C@@H](C)CO)C(=O)c2cc(NS(=O)(=O)c3ccc(Cl)cc3)ccc2O1	–	–	93	–
COc1ccc(CNC(=O)C[C@@H]2C[C@@H]3c4cc(NS(=O)(=O)c5ccc(F)cc5)ccc4O[C@@H]3[C@@H](CO)O2)cc1	–	–	·	–
O=C(NC1CCCC1)N[C@@H]1C=C[C@@H](CC(=O)N2CCOCC2)O[C@@H]1CO	–	–	–	–
CCCC(=O)Nc1c(-c2ccccc2)c(=O)c(C)nn1-c1ccc(Cl)cc1	–	–	–	–
N#CC1c2ccccc2C=CN1C(=O)N(c1ccccc1)c1ccccc1 (configuration not stated)	·	·	78	–
O=S(=O)(Nc1cccc2ccccc12)c1ccccc1	–	–	–	–
SMILES	CFTR F508del cor	LGR2 inh	PAX8 inh HTS	EWS-Fli inh
COC(=O)[C@H]1[C@@H](O)[C@@]2(O)c3c(OC)cc(OC)cc3O[C@@]2(c2ccc(OC)cc2)[C@@H]1c1ccc(F)cc1	–	86.4	97.8	–
C=C1C(=O)[C@]23C[C@H]1CCC2[C@@]1(C)C(C[C@@H]3O)[C@](C)(C(=O)OC)CC[C@@H]1OC(C)=O (some centres not stated)	–	92	108	53
C=C1C(=O)[C@]23C[C@H]1CCC2[C@@]1(C)C(C[C@@H]3O)[C@](C)(C(=O)O)C[C@H](O)[C@@H]1O (some centres not stated)	–	–	–	–
COC(=O)c1ccccc1NC(=S)N(Cc1ccc2c(c1)OCO2)Cc1cc2ccc(C)cc2[nH]c1=O	·	–	–	·
Cc1ccc(S(=O)(=O)N(C)C[C@@H]2OCc3ccccc3-c3c(n(C)c4ccccc34)C(=O)N([C@H](C)CO)C[C@@H]2C)cc1	–	–	71.3!	–
OC[C@H]1[C@@H](c2ccc(Br)cc2)[C@H]2CN(Cc3cncnc3)CCCCN21	–	–	–	–
CC1(C(=O)NCc2ccccc2)Cc2c(-c3cccc(C(N)=O)c3)ccnc2O1 (configuration not stated)	–	–	–	58
Cc1ccc(S(=O)(=O)Nc2ccc3c(c2)C(=O)N([C@@H](C)CO)C[C@@H](C)[C@@H](CN(C)C(=O)Nc2cccc4ccccc24)OCCCC[C@@H](C)O3)cc1	–	–	68.2	–
